Compounds with a hit are over-represented: about 2.6% of the library has one in this group of screens.
ATXN2 expr inh – Primary qHTS for Inhibitors of ATXN expression; HEK-293 ATXN2-luciferase reporter, luminescence, 24 h; Potency, µM (series often up to 57 µM), for the others: top-dose activity change, negative = inhibition, actives largely listed as inhibitors; 360,000 tested, 0.72% active; AID 1745845, 2022; also: potency is read from the fitted curve at half-maximal effect; % is scaled to controls: 0 for no effect and ±100 for the full control effect; nearly all actives have a fitted effect of over 55% in size
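ATXN2-luciferase reporter cells (luciferase flanked by upstream and downstream ATXN2 gene portions) were treated 24 h at 37 °C with compounds at up to 57 uM. SteadyGlo luminescence gave expression; GF-AFC fluorescence gave viability.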
HepG2 viability – qHTS for Inhibitors of TGF-b: Cytotox Counterscreen; HepG2 CAGA-GFP viability, ATP luminescence, 18 h; Potency, µM (series often up to 46.1 µM), for the others: top-dose activity change, negative = cytotoxicity, usual class: cytotoxic; 410,000 tested, 0.76% active; AID 588856, 2011; also: potency is read from the fitted curve at half-maximal effect
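HepG2 CAGA-GFP cells (1000/well, DMEM with 1% FBS) received compound, then TGF-beta at 500 pg/mL final, and were incubated 18 hours at 37 degrees C. Viability was read by CellTiter-Glo luminescence. Media-only wells were set as complete cell-killing and DMSO as no toxicity.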
uPA surface inh – qHTS for Inhibitors of Cell Surface uPA Generation. AID 540303, 2011. 330,000 tested, 0.31% active. Potency, µM (series often up to 38.3 µM), without a hit: at the top dose activity change, negative = inhibition, most hits filed as inhibitors. cell surface uPA generation assay, qHTS; active = well fitted inhibition curve with a large enough effect; inconclusive = small, poorly fitted or top-dose-only effect; inactive = no such curve, though single readings can be large or run the other way; tested in mouse RAW 264.7 cells; also: potency is read from the fitted curve at half-maximal effect; % is scaled to controls: 0 for no effect and ±100 for the full control effect; nearly all actives have a fitted effect of over 55% in size
Giardia kill – Small Molecules that selectively kill Giardia lamblia: qHTS | Giardia lamblia trophozoite viability | activity change, % at 7.66 µM, hits read low | 340,000 tested, 0.15% active | AID 540267, 2011; in the data active = activity change below about -80%; inconclusive = between about -30% and that limit;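 also: parasites exposed to compound for two days anaerobically before the ATP read; % is scaled to controls: 0 for no effect and ±100 for the full control effect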
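Giardia lamblia trophozoites (100 cells/well) were incubated with compounds for 48 h at 37 deg C under anaerobic conditions. Viability was read as ATP content by one-step luminescence after 15-30 min at room temperature.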
TGFb SMAD3 inh – qHTS for Inhibitors of TGF-b; HepG2 CAGA-GFP TGF-b/SMAD3 reporter, GFP fluorescence, 18 h; TGF-beta stimulated, 500 pg/mL final; Potency, µM (series often up to 46.1 µM), for the others: top-dose activity, negative = inhibition, most hits filed as inhibitors; 410,000 tested, 1.2% active; also: potency is read from the fitted curve at half-maximal effect; % is scaled to controls: 0 for no effect and ±100 for the full control effect; nearly all actives have a fitted effect of over 65% in size
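Read-out: total well GFP (ex488/em500-530) summed from mean per-cell fluorescence. Cells: HEPG2 CAGA-GFP, 1% FBS DMEM, 18 h at 37 degrees C with 500 pg/mL final TGF-beta. Unstimulated wells served as the full-inhibition control; stimulated DMSO wells = 0%.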
S2 tox – Viability Counterscreen for Primary qHTS for Inhibitors of ATXN expression; S2 cells (HEK-293 line with an ATXN2-luciferase reporter) viability, CellTiter-Fluor protease fluorescence, 24 h; Potency, µM (doses to about 56.7 µM), most hits filed as cytotoxic; 400,000 tested, 0.49% active; AID 651635, 2014; also: potency is read from the fitted curve at half-maximal effect; nearly all actives have a fitted effect of over 40% in size
* marks the source's active call; other numbers are inactive results. Unless noted, calls follow the shape of the dose curve; as a rule, active = well fitted curve in the direction sought with a large enough effect; inconclusive = small, poorly fitted or top-dose-only effect, or another doubt; inactive = no such curve, though single readings can be large; an effect the other way counts as inactive or inconclusive.

For Cc1nn2c(NCc3ccccn3)cc(C(C)C)nc2c1-c1ccccc1 the results were HepG2 viability -61%, uPA surface inh -5%, Giardia kill 6, TGFb SMAD3 inh 11µM* and S2 tox inconclusive.
O=c1[nH]c(=O)n(Cc2ccccc2)c2nc(-c3ccc(Oc4ccc(F)cc4)c([N+](=O)[O-])c3)n(CCO)c12 was read as ATXN2 expr inh inconclusive, HepG2 viability -54%, uPA surface inh -12%, Giardia kill -5, TGFb SMAD3 inh 13µM* and S2 tox inconclusive.
Screening CS(=O)(=O)N1CCN(c2ccc([N+](=O)[O-])c3cccnc23)CC1 returned ATXN2 expr inh -10%, HepG2 viability 0%, uPA surface inh 1%, Giardia kill -82*, TGFb SMAD3 inh 3% and S2 tox inactive.
COc1cccc(/C=N/NC(=O)C[n+]2ccccc2)c1O was read as ATXN2 expr inh 17%, HepG2 viability -22%, uPA surface inh 1%, Giardia kill 27, TGFb SMAD3 inh 0% and S2 tox inactive.
Screening CCC(C)[C@@H](N)C(=O)N/N=C/c1ccc2ncccc2c1 (stereo not given in full) returned ATXN2 expr inh 6%, HepG2 viability -16%, uPA surface inh 0%, Giardia kill -8, TGFb SMAD3 inh -29% and S2 tox inactive.
Cc1cc(O)c(C)c(O)c1/C=N/NC(=O)c1cccnc1 was read as ATXN2 expr inh 11µM*, HepG2 viability -11%, uPA surface inh -11%, Giardia kill -15, TGFb SMAD3 inh -4% and S2 tox inactive.
`Oc1ccc(N=Nc2nc(-c3ccccc3)c(-c3ccccc3)[nH]2)cc1` gave ATXN2 expr inh 10%, HepG2 viability -28%, uPA surface inh -3%, Giardia kill 0, TGFb SMAD3 inh -30% and S2 tox 11µM*.
COc1ccc(CN2CCOc3c(O)cc(-c4cc(C)c5ccc(F)cc5n4)cc3C2)c(O)c1 was read as S2 tox inactive.
`COc1ccc2c(c1OC)C(=O)OC2c1ccc(O)cc1` (stereo not given) gave HepG2 viability 6%, Giardia kill 46 and TGFb SMAD3 inh 15%.
CC(C)(C)Cc1c(-c2ccc(Br)cc2)nc2ccc(Br)cn12 was read as ATXN2 expr inh -28%, HepG2 viability -33%, TGFb SMAD3 inh 16µM* and S2 tox inconclusive.
Screening CC(=O)Nc1nnc(CSCc2ccccc2F)s1 returned ATXN2 expr inh 37%, HepG2 viability 7.9µM*, uPA surface inh 1%, Giardia kill 12, TGFb SMAD3 inh 1% and S2 tox inactive.
`CCOc1ccc(NC(=O)Nc2cc(C(C)C)c(O)cc2C)cc1` gave ATXN2 expr inh -8%, HepG2 viability 5%, uPA surface inh 3%, Giardia kill 3, TGFb SMAD3 inh -2% and S2 tox inactive.
CN(C(=O)c1ccc(NC(=O)c2ccco2)cc1)c1ccccc1 was read as ATXN2 expr inh 17%, HepG2 viability 7.9µM*, uPA surface inh -5%, Giardia kill 23 and TGFb SMAD3 inh -2%.
For Cc1c(CCO)sc[n+]1CCc1ccccc1 the results were HepG2 viability 1% and TGFb SMAD3 inh -9%.
Cc1ccc(NS(=O)(=O)c2ccc(Cl)c(C(=O)Nc3ccccc3-c3nc4ccccc4[nH]3)c2)cc1C was read as ATXN2 expr inh inconclusive, HepG2 viability -77%, uPA surface inh -12%, Giardia kill 0, TGFb SMAD3 inh 11µM* and S2 tox inconclusive.
CCc1ccc(S(=O)(=O)/N=C2/C=C(Sc3ncn[nH]3)C(=O)c3ccccc32)cc1 was read as ATXN2 expr inh 16µM*, HepG2 viability 2µM*, uPA surface inh -14%, Giardia kill 0, TGFb SMAD3 inh 1.4µM* and S2 tox inconclusive.
`COCCC1CCCCN1Cc1nc(N2CCCC2)c2cc(OC)c(OC)cc2n1` (stereo not given) gave S2 tox inactive.
For Cc1ncc(CO)c(/C=N/NC(=S)Nc2ccc(F)cc2)c1O the results were ATXN2 expr inh inconclusive, HepG2 viability -28%, uPA surface inh -11%, Giardia kill -7, TGFb SMAD3 inh -15% and S2 tox inactive.
`Cc1cccc(OCCCn2c(CCNC(=O)C3CCCCC3)nc3ccccc32)c1` gave HepG2 viability -70%, Giardia kill 19 and TGFb SMAD3 inh 22µM*.
CCCCCCN1C[C@H](n2cc(C3CC3)nn2)[C@@H](O)C[C@@H]1c1ccc(C)cc1 was read as ATXN2 expr inh inconclusive, HepG2 viability 16µM* and TGFb SMAD3 inh 14µM*.
`O=C(CN1C(=O)c2ccccc2S1(=O)=O)c1ccc(F)cc1` gave HepG2 viability 3%, uPA surface inh inconclusive, Giardia kill 1, TGFb SMAD3 inh 3% and S2 tox inactive.
`CCOC(=O)Nc1sc(C)nc1-c1ccccc1` gave ATXN2 expr inh 25%, HepG2 viability 5%, uPA surface inh -7%, Giardia kill 11, TGFb SMAD3 inh 5% and S2 tox inactive.
CC(=O)Nc1ccc(S(=O)(=O)Nc2cc(C)on2)cc1 was read as ATXN2 expr inh 15% and S2 tox inactive.
Screening CCC(=O)Nc1ccc(C2C(=O)c3ccccc3C2=O)cc1 returned ATXN2 expr inh inconclusive, HepG2 viability -22%, uPA surface inh -8%, Giardia kill -82*, TGFb SMAD3 inh 4% and S2 tox inconclusive.
Cc1n[nH]c(C)c1C(=O)CC1(O)C(=O)N(CCc2ccccc2)c2ccc(Cl)cc21 (stereo not given) was read as ATXN2 expr inh -10%, HepG2 viability -7%, uPA surface inh -1%, Giardia kill 18, TGFb SMAD3 inh -35% and S2 tox inactive.
For CCn1nc(C)c(/C=N/NC(=O)CSc2ccccn2)c1C the results were ATXN2 expr inh 47%, HepG2 viability 4.5µM*, uPA surface inh -2%, Giardia kill -5, TGFb SMAD3 inh 0% and S2 tox inactive.
For Cc1nc2c(OCc3ccc(Cl)cc3Cl)cccn2c1N(C)Cc1cccs1 the results were ATXN2 expr inh 8.9µM*, HepG2 viability 11µM* and TGFb SMAD3 inh inconclusive.
For Cc1cc(N2CCC(C)CC2)c(F)cc1[N+](=O)[O-] the results were ATXN2 expr inh -1%, HepG2 viability -19%, Giardia kill -3, TGFb SMAD3 inh 5% and S2 tox inactive.
COc1ccc(-c2nn(-c3ccccc3)cc2/C=N/O)cc1OC was read as HepG2 viability -43%, uPA surface inh -3%, Giardia kill -15, TGFb SMAD3 inh -14% and S2 tox inactive.
